Reference: PubChem BioAssay (NCATS)
Inconclusive results are not listed. Active and inactive are the calls of the source. Calls follow the shape of the dose curve; as a rule, active = well fitted curve in the direction sought with a large enough effect; inconclusive = small, poorly fitted or top-dose-only effect, or another doubt; inactive = no such curve, though single readings can be large; an effect the other way counts as inactive or inconclusive.

Assays:
NIH3T3 = assay: qHTS assay to identify novel small-molecules to repurpose for Merkel cell carcinoma treatment (AID 1296009); settings: MCC and control cell lines, CellTiter-Glo viability, 72 h; at 44.8 µM (top of the series) unless noted; also: nearly all actives have a fitted effect of over 60% in size
Outline: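 Cell viability, measured as CellTiter-Glo luminescence, was normalized between DMSO and no-cell wells. The cells had been exposed to 8- or 11-point compound dilutions for 72 hr at 37 degree celsius.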

C33A = assay: Primary qHTS to identify gynecologic anti-cancer compounds using libraries of approved drugs and bioactive compounds (AID 1345084); settings: Gynecologic cancer cell panel viability, ATPlite luminescence, 48 h; series mostly up to 57.5 µM; also: % is scaled to controls: 0 for no effect and ±100 for the full control effect; nearly all actives have a fitted effect of over 55% in size
Outline: (§1)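 Measured: luminescence after ATPlite addition (15 min, RT). Exposure: 48 h, 37 C, 5% CO2.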

CAOV3 = assay: as above; settings: Gynecologic cancer cell panel viability, ATPlite luminescence, 48 h; series mostly up to 57.5 µM
Outline: as §1

CASKI = assay: as above; settings: Gynecologic cancer cell panel viability, ATPlite luminescence, 48 h; series mostly up to 57.5 µM
Outline: as §1

Es-2 = assay: as above; settings: Gynecologic cancer cell panel viability, ATPlite luminescence, 48 h; series mostly up to 57.5 µM
Outline: as §1

HeLa = assay: as above; settings: Gynecologic cancer cell panel viability, ATPlite luminescence, 48 h; series mostly up to 57.5 µM
Outline: as §1

Hek293T = assay: as above; settings: Gynecologic cancer cell panel viability, ATPlite luminescence, 48 h, control line for the selectivity index; series mostly up to 57.5 µM
Outline: as §1

COC1=CC(=O)C[C@@H](C)[C@]12Oc1cc(OC)cc(OC)c1C2=O
inactive: outcome (NIH3T3) | Potency (C33A) | Potency (CAOV3) | Potency (CASKI) | Potency (Es-2) | Potency (HeLa) | Potency (Hek293T)

NC(=O)c1ccc(OCC2NC(=O)C3CCCN3C2=O)cc1 (stereo not drawn)
inactive: outcome (NIH3T3) | Potency (C33A) | Potency (CAOV3) | Potency (CASKI) | Potency (Es-2) | Potency (HeLa) | Potency (Hek293T)

CC1=CC(=O)CC(C)(C)C1CCC(C)OC1OC(COC(=O)c2cc(O)c(O)c(O)c2)C(O)C(O)C1O (stereo not drawn)
inactive: outcome (NIH3T3) inactive [at 17.4 µM] | Potency (C33A) | Potency (CAOV3) | Potency (CASKI) | Potency (Es-2) | Potency (HeLa) | Potency (Hek293T)

CC(=O)NC(CCC(=O)O)C(=O)NCCc1ccc(O)cc1 (stereo not drawn)
inactive: outcome (NIH3T3) | Potency (C33A) | Potency (CAOV3) | Potency (CASKI) | Potency (Es-2) | Potency (HeLa) | Potency (Hek293T)

COc1cc(/C=C/C(=O)OC(C)(C)C(OC2OC(CO)C(O)C(O)C2O)C(=O)OCc2ccc(OC3OC(CO)C(O)C(O)C3O)cc2)ccc1O (stereo not drawn)
inactive: outcome (NIH3T3) inactive [at 17.4 µM] | Potency (C33A) | Potency (CAOV3) | Potency (CASKI) | Potency (Es-2) | Potency (HeLa) | Potency (Hek293T)

CCOc1nc2cccc(C(=O)OCc3oc(=O)oc3C)c2n1Cc1ccc(-c2ccccc2-c2noc(O)n2)cc1
inactive: outcome (NIH3T3) | Potency (C33A) | Potency (CAOV3) | Potency (CASKI) | Potency (Es-2) | Potency (HeLa) | Potency (Hek293T)

C=C1CC[C@H]2[C@@H](/C=C(\C)C(=O)[C@@]3(OC(C)=O)C[C@H](C)[C@H](OC(C)=O)[C@@H]3[C@H]1OC(C)=O)C2(C)C
inactive: outcome (NIH3T3) inactive [at 17.4 µM] | Potency (C33A) | Potency (CAOV3) | Potency (CASKI) | Potency (Es-2) | Potency (HeLa) | Potency (Hek293T)

CCn1nnnc1NCc1ccc(C(C)C)cc1
inactive: outcome (NIH3T3) | Potency (C33A) | Potency (CAOV3) | Potency (CASKI) | Potency (Es-2) | Potency (HeLa) | Potency (Hek293T)

COc1cc2c(cc1OC)CN(C(=O)[C@@H](NCc1ccncc1)C(C)(C)C)CC2
inactive: outcome (NIH3T3) | Potency (C33A) | Potency (CAOV3) | Potency (CASKI) | Potency (Es-2) | Potency (HeLa) | Potency (Hek293T)

CC1=CC[C@]2(C(=O)O[C@@H]3O[C@H](CO[C@@H]4O[C@H](CO)[C@@H](O[C@@H]5O[C@@H](C)[C@H](O)[C@@H](O)[C@H]5O)[C@H](O)[C@H]4O)[C@@H](O)[C@H](O)[C@H]3O)CC[C@]3(C)C(CCC4[C@@]5(C)C[C@@H](O)[C@H](O)[C@@](C)(CO)C5CC[C@]43C)C2C1C (stereo partly drawn)
inactive: outcome (NIH3T3) inactive [at 9.27 µM] | activity change, negative = cytotoxicity (C33A) 6.24% [at 11.6 µM] | activity change, negative = cytotoxicity (CAOV3) 6.14% [at 11.6 µM] | activity change, negative = cytotoxicity (CASKI) 4.37% [at 11.6 µM] | activity change, negative = cytotoxicity (Es-2) 6.73% [at 11.6 µM] | activity change, negative = cytotoxicity (HeLa) 3.93% [at 11.6 µM] | activity change, negative = cytotoxicity (Hek293T) -4.38% [at 11.6 µM]

NC1CCC(N[C@@H]2C[C@H]2c2ccccc2)CC1 (stereo partly drawn)
inactive: outcome (NIH3T3) | Potency (C33A) | Potency (CAOV3) | Potency (CASKI) | Potency (Es-2) | Potency (HeLa) | Potency (Hek293T)

CC(NC(=O)CC(=O)O)c1nc2ccccc2c(=O)[nH]1 (stereo not drawn)
inactive: outcome (NIH3T3) | Potency (C33A) | Potency (CAOV3) | Potency (CASKI) | Potency (Es-2) | Potency (HeLa) | Potency (Hek293T)

COc1ccc2c(c1O)OC[C@H]1c3ccc(O)cc3O[C@@H]21
inactive: outcome (NIH3T3) | Potency (C33A) | Potency (CAOV3) | Potency (CASKI) | Potency (Es-2) | Potency (HeLa) | Potency (Hek293T)

COC(=O)c1ccc(O[C@@H]2O[C@H](CO)[C@@H](O)[C@H](O)[C@H]2O)c(OC)c1
inactive: outcome (NIH3T3) | Potency (C33A) | Potency (CAOV3) | Potency (CASKI) | Potency (Es-2) | Potency (HeLa) | Potency (Hek293T)

COC(=O)C1C(c2ccc(O)cc2)C(C(=O)OC)C1c1ccc(O)cc1 (stereo not drawn)
inactive: outcome (NIH3T3) | Potency (C33A) | Potency (CAOV3) | Potency (CASKI) | Potency (Es-2) | Potency (HeLa) | Potency (Hek293T)

CC(=O)O[C@@H]1[C@H](O[C@@H]2O[C@H](CO)[C@@H](O)[C@H](O)[C@H]2O)[C@@H](O[C@@H]2O[C@@H](C)[C@H](O)[C@@H](O[C@@H]3O[C@H](CO)[C@@H](O)[C@H](O)[C@H]3O)[C@H]2O)[C@H](OC(=O)C23CCC4(C)C(=CCC5C6(C)CC(O)C(O[C@@H]7O[C@H](C(=O)O)[C@@H](O)[C@H](O)[C@H]7O)C(C)(C(=O)O)C6CCC54C)C2CC(C)(C)CC3O)O[C@@H]1C (stereo partly drawn)
inactive: outcome (NIH3T3) inactive [at 9.27 µM] | activity change, negative = cytotoxicity (C33A) 3.56% [at 6.55 µM] | activity change, negative = cytotoxicity (CAOV3) 14.4% [at 6.55 µM] | activity change, negative = cytotoxicity (CASKI) 24.3% [at 6.55 µM] | activity change, negative = cytotoxicity (Es-2) 1.96% [at 6.55 µM] | activity change, negative = cytotoxicity (HeLa) -1.78% [at 6.55 µM] | activity change, negative = cytotoxicity (Hek293T) 14.8% [at 6.55 µM]

CC1=CCC2C(C)(CO)CCCC2(C)C1CC12OC1C(O)C(CO)=CC2O (stereo not drawn)
inactive: outcome (NIH3T3) | Potency (C33A) | Potency (CAOV3) | Potency (CASKI) | Potency (Es-2) | Potency (HeLa) | Potency (Hek293T)

CC(C)(O)C1=CCC23COC(C2)C(O)(C(=O)O)CCC13 (stereo not drawn)
inactive: outcome (NIH3T3) | Potency (C33A) | Potency (CAOV3) | Potency (CASKI) | Potency (Es-2) | Potency (HeLa) | Potency (Hek293T)

C=C(C(=O)OC)C1CCC2(C)C(O[C@@H]3O[C@H](CO)[C@@H](O)[C@H](O)[C@H]3O)CC(=O)C(C)C2C1O (stereo partly drawn)
inactive: outcome (NIH3T3) inactive [at 17.4 µM] | Potency (C33A) | Potency (CAOV3) | Potency (CASKI) | Potency (Es-2) | Potency (HeLa) | Potency (Hek293T)
